Tg IFNy HTS – inhibitors of Toxoplasma gondii growth with IFN-gamma | activity change, negative = inhibition, % (concentration not given with the values) | Toxoplasma gondii growth in IFN-gamma-treated host cells; active compounds read low | AID 1259416 | 69,000 tested, 3.8% active; in the data active = activity change below about -70%, passing the limit was not always enough;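 also: host cells are HeLa cells infected with Toxoplasma gondii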
The depositor's hits bear a star; ! = repeats disagree. The full list was thinned out, with hits kept by preference.

SMILES	Tg IFNy HTS
O=C(c1cccc(C(F)(F)F)c1)C1CCCN(C(=O)c2scc3c2OCCO3)C1 (stereo unspecified)	3
CCc1ccc(NC(=O)CN2C(=O)CCc3cc(S(=O)(=O)N4CCCCC4)ccc32)cc1	-97*
Cc1cc(-c2nc(-c3ccc(OC(F)(F)F)cc3)no2)nn1Cc1ccnc(N2CCN(C3CC3)CC2)c1	-60
Cc1cc(C(=O)NCCN2CCCC(C)C2)n[nH]1 (stereo unspecified)	-49
Clc1ccc(CSc2nc(Nc3ccc4c(c3)OCO4)c3ccccc3n2)cc1	-56
O=C(c1cccs1)N1CCC2(CC1)CC(Oc1ccccc1)CO2 (stereo unspecified)	-7
Cc1ccc(C2(O)C(=O)N(Cc3nc(-c4ccccc4)oc3C)c3ccccc32)cc1 (stereo unspecified)	-48
O=C(Cc1ccc(Cl)cc1)Nc1ccc(-c2nc(-c3ccccc3)co2)cc1	6
Cc1ccc(NC(=O)c2cncc(NS(=O)(=O)c3ccc(C)cc3C)c2)c(C)c1	-19
CC(NC1CSCCSC1)c1cn2ccsc2n1 (stereo unspecified)	6
c1ccc(C(c2ccccc2)c2nc(CSc3nnnn3-c3ccccc3)no2)cc1	-21
O=C1CO[C@H]2CN(CC3CCOC3)C[C@@H]2N1Cc1cccc(F)c1 (stereo partly specified)	4
O=C(c1cccs1)N1CCCn2cnc(COCC3CC3)c2C1	0
COc1ccc(C#Cc2cccc(-c3nc(C(=O)NCCCN4CCOCC4)cc4c3[C@@H](CCO)N(S(=O)C(C)(C)C)C4)c2)cc1OC (stereo partly specified)	23
Cc1cc(C)n(-c2nnc(-c3ccccc3)c(-c3ccccc3)c2-c2ccccc2)n1	-22
CC1=C2CCCC2CC/C1=N\Nc1nc(-c2ccccc2)cs1 (stereo unspecified)	139
Cc1ccc(-c2coc(-c3ccc(NC(=O)Nc4ccc(F)cc4F)cc3)n2)c(C)c1	3
O=C(CNC(=O)c1ccc(Cl)cc1)NO	17
CCCC1COCCN1C(=O)CCCS(N)(=O)=O (stereo unspecified)	3
N=C1SC(c2ccccc2)C(=O)N1c1nc2ccccc2s1 (stereo unspecified)	-82*
CCOC(=O)CNc1nc(C(C)(C)C)nc2c1cnn2C	-4
COc1ccc(S(=O)(=O)Nc2ccc3c(c2)C(=O)N([C@@H](C)CO)C[C@@H](C)[C@@H](CN(C)S(=O)(=O)c2ccc(Cl)cc2)OCCCC[C@H](C)O3)cc1	-128*
O=C(c1ccco1)N1Cc2ccnn2CC(COc2cccnc2)C1 (stereo unspecified)	55
COc1cccc(NC(=O)c2nc(Nc3ccccc3)c3ccccc3n2)c1	-76*
C[C@]12CCC3c4ccc(O)cc4CCC3C1CC[C@@H]2O (stereo partly specified)	-74*
SMILES	Tg IFNy HTS
Cc1ccc(-c2nc(-c3noc4ccc(C(=O)Cc5ccccn5)cc34)co2)cc1	45
COc1ccc(S(=O)(=O)NCCc2sc(-c3cccc(F)c3)nc2C)c(OC)c1	42
CC(C)Cc1cc(C(=O)N(C)Cc2nc(-c3ccccn3)no2)n(C)n1	1
CC12C(=O)OC(=O)C1(C)C1CCC2O1 (stereo unspecified)	-86*
COc1cc(-c2cccc3c2CCNC3)cc2cc(C(=O)O)oc12	-46
Cc1nc(CN2CCN(C(=O)c3cn(-c4ccccc4)nn3)CC2)cs1	-42
c1cc2c(cc1C13CC4CC(CC(C4)C1)C3)n1nnnc1c1nnnn21	-24
CC(C)N(C)Cc1cnc2n1CCN(C(=O)c1ccsc1)C2C (stereo unspecified)	36
Cc1ccccc1CCNC(=O)c1ccc(-c2nc(CN3CCN(c4ccccc4)CC3)c(C)o2)cc1	-71*
CCCCc1ncc(-c2nccn2Cc2ccncc2)[nH]1	1
CCOc1ccc(CC(=O)NCCc2sc(-c3cccc(F)c3)nc2C)cc1	-44
CCSc1nnc(NC(=O)CCc2ccc(C)o2)s1	19
Cc1oc(-c2ccccc2)nc1CNS(=O)(=O)c1ccc(C(C)C)cc1	-62
O=P(O)(O)OC[C@H]1OC(O)[C@H](O)[C@@H](O)[C@@H]1O (stereo partly specified)	11
Cc1cc(C)cc(NC(=O)N2CCC3(CC2)Nc2cc(F)ccc2-n2cccc23)c1	162
